This is a sample that favours compounds with a hit; in the whole collection about 1.4% have one here.
EBV gp42 inh: Epstein-Barr virus gp42 inhibitors, primary screen, biochemical, uHTS, fluorescence polarization. 220,000 tested, 0.42% active. inhibition, % (tested at 21.74 µM). Glycoprotein 42 (Epstein-Barr virus (strain AG876)), Q1HVG2. Fluorescence polarization binding assay, mP read-out. AID 1085, 2008; in the data active means inhibition above about 50%
GLD-1 TGE inh: GLD-1/TGE RNA complex disruptors, primary screen, biochemical, fluorescence polarization; AID 2280, 2010; Female germline-specific tumor suppressor gld-1 (Caenorhabditis elegans), Q17339; purified GLD-1 + fluorescein TGE RNA; inhibition, % at 5.96 µM; 320,000 tested, 0.44% active;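 active means percent inhibition above a per-plate cutoff, the plate mean of test compounds plus 3 SD, cut at about 30% in these data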;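 further: 0% = DMSO wells with GLD-1 and probe and 100% = wells lacking GLD-1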
Bcl-xL primary: inhibitors of human Bcl-xL, primary screen, biochemical, fluorescence polarization, HTS; 320,000 tested, 0.7% active; AID 2129, 2009; inhibition, % at 10.9 µM; GST-Bcl-xL / FITC-Bim BH3 peptide fluorescence polarization; Bcl-2-like protein 1 (Homo sapiens), Q07817;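 active means inhibition above the mean of all tested compounds plus 3 SD, cutoff set per campaign, cut at about 30% in these data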;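 further: 0% = DMSO wells and 100% = unlabeled Bim-BH3 peptide competitor; inhibitors lower millipolarization by displacing the labeled peptide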
Target sequence (Q07817 whole entry, looked up): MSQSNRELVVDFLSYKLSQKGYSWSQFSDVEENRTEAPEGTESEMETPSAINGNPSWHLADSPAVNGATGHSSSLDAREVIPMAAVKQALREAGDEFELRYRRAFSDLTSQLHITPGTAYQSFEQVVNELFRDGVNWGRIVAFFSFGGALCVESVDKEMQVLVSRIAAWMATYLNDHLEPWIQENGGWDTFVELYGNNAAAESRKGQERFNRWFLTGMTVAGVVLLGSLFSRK
MEX-5 binding: MEX-5 zinc finger RNA-binding disruptors – biochemical, C. elegans, fluorescence polarization, MLPCN library, primary screen; Zinc finger protein mex-5 (Caenorhabditis elegans), Q9XUB2; MEX-5/FITC-TCR2 RNA binding; active compounds read low; activity score (negative = inhibition of binding), % at 10 µM; 300,000 tested, 0.38% active; AID 1832, 2009;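 active means inhibition past about -25% in most replicates, and total fluorescence under double the plate's negative control median, limit read from the data; inconclusive means replicates evenly split on the limit, or fluorescence at least double controls; inactive means too little inhibition in most replicates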;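 further: 0% = DMSO and -100% = 5 µM competing unlabeled TCR2 RNA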
MCL1 BIM primary: inhibitors of MCL1 binding to BIM-BH3, primary screen, biochemical, fluorescence polarization | Induced myeloid leukemia cell differentiation protein Mcl-1 (Homo sapiens), Q07820 | GST-MCL1 / FITC-Bim-BH3 fluorescence polarization | inhibition, % at 10.9 µM | 320,000 tested, 0.68% active | AID 2057, 2009;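 active means inhibition above the mean inhibition of all tested compounds plus 3 SD, set per campaign, cut at about 40% in these data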;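 further: 0% = DMSO wells and 100% = unlabeled Bim-BH3 peptide control; higher means more loss of mP so more displacement of Bim peptide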
Target sequence (Q07820 whole entry, looked up): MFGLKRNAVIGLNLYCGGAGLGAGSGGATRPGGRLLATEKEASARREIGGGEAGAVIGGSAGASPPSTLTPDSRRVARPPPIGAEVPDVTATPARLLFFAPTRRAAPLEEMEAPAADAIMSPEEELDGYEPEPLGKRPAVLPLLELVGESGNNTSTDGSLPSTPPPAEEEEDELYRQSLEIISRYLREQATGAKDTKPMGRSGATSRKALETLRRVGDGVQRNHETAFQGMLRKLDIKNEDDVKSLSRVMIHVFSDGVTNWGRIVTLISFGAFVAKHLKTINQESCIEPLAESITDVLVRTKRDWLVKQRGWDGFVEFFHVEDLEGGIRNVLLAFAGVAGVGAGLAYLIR
E coli Lon inh: inhibitors of E. coli Lon protease, primary screen, biochemical, fluorescence polarization | 360,000 tested, 0.42% active | P0A9M0 | inhibition, % at 7.94 µM | purified E. coli Lon protease; in the data active means inhibition above about 13%, passing the limit was not always enough;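 further: 0% = enzyme with probe and DMSO and 100% = no enzyme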
An asterisk follows results filed as active; ? = inconclusive; . = no result shown.

SMILES | EBV gp42 inh | GLD-1 TGE inh | Bcl-xL primary | MEX-5 binding | MCL1 BIM primary | E coli Lon inh
O=C(CC1C(=O)NCCN1C(=O)Nc1ccc(F)cc1)Nc1ccc(F)cc1 (centres undefined) | -19 | 0 | 0 | -1 | -2 | -2
COc1ccc(S(=O)(=O)N2CCOCC2)cc1NC(=O)c1cccc(-n2cccc2)c1 | . | 3 | -10 | 4 | 8 | -15
Cc1nc2sccn2c(=O)c1S(=O)(=O)NCC1CCN(Cc2ccc(Cl)cc2)CC1 | . | . | . | . | . | -4
COCc1ccc(C(=O)NC2CCCN(Cc3ccccc3F)C2)o1 (centres undefined) | . | 6 | 36* | 0 | -9 | 0
Cc1ccc(N(C(=O)CNC(=O)c2ccco2)C(C(=O)NC2CCCC2)c2cccnc2)c(C)c1 (centres undefined) | . | 3 | 3 | 0 | -4 | -2
Cc1ccsc1C(C(=O)NC(C)(C)C)N(C(=O)c1csnn1)c1ccccc1 (centres undefined) | -14 | 4 | 4 | -1 | 1 | 9
Cn1nc(C(=O)OCC(=O)Nc2ccc(F)cc2Cl)c2ccccc2c1=O | . | -2 | . | . | . | -8
CN(C(=O)c1ccc(C#N)cc1)c1nnc(-c2cnccn2)s1 | 0 | -7 | -1 | -1 | 1 | -7
Cn1c(N)nc2nc(CCc3ccccc3)c(=O)[nH]c2c1=O | . | 30 | 40* | -11 | 41* | 12
O=S(=O)(Nc1ccc(O)c2ccccc12)c1cccs1 | . | 4 | 9 | -13 | 18 | 10
N#Cc1nc(Cc2cccc3ccccc23)oc1N1CCC(C(N)=O)CC1 | -6 | 0 | 33* | -1 | 5 | -2
CC1(C)CC(=O)C2=C(C1)N=C1SCCC(=O)N1C2c1cccc([N+](=O)[O-])c1 (centres undefined) | -1 | -4 | 7 | -1 | 3 | 6
Cc1nn(-c2ccccc2)c2c1C(c1ccccc1)C(C#N)=C(N)O2 (centres undefined) | 131* | 3 | 11 | 1 | 9 | -9
COc1ccc(-c2cc(C(=O)N/N=C(\C)c3ccco3)c3ccccc3n2)c(OC)c1 | . | 5 | 6 | -32* | 9 | 0
COc1cc(-n2cnnn2)ccc1S(=O)(=O)N1CCOCC1 | -8 | -1 | 32* | 0 | 3 | 8
O=C(NCC1CC1)c1cccc2c1C(=O)c1ccc(N3CCCC3)cc1S2(=O)=O | . | 44* | . | . | . | -18
Cn1c(-c2c(N)n(CCCc3ccccc3)c3nc4ccccc4nc23)nc2ccccc21 | 6 | . | . | 1 | . | -37
CC(NC(=O)c1cc(COc2ccc(-n3cncn3)cc2)on1)c1ccc(F)cc1 (centres undefined) | . | . | . | . | . | 0
CN(CCc1ccccc1)C(=O)c1cc(COc2ccc(F)cc2Cl)on1 | . | 2 | 4 | 0 | 4 | 1
O=C(O)c1ccc2c(=O)n3c(nc2c1)/C(=C/c1cccc(Cl)c1Cl)CCCC3 | -5 | -7 | 5 | 2 | -1 | -9
COc1ccc(-c2c(-c3cc(OC)cc(OC)c3)n(C)c3ccc(Br)cc23)cc1 | . | 11 | 4 | . | 6 | -6
Oc1ccc(/C=N/NC(=S)Nc2cccnc2)cc1O | 4 | -1 | 14 | -45* | 47* | 7
Cc1cc(=O)oc2cc(OCC(=O)N/N=C/c3cc([N+](=O)[O-])ccc3O)ccc12 | 92* | 12 | 4 | -2 | 10 | -9
O=C1CC[C@@H](OCc2ccccc2)CCN1CC[C@H](Sc1ccccc1)c1ccccc1 | . | 3 | 2 | 0 | -3 | -11
c1ccc(C(c2nnnn2C2CCCCC2)N2CCc3ccccc3C2)nc1 (centres undefined) | -5 | 25 | 30* | 0 | 29 | -1
SMILES | EBV gp42 inh | GLD-1 TGE inh | Bcl-xL primary | MEX-5 binding | MCL1 BIM primary | E coli Lon inh
Cc1ccc(C(NC(=O)C2CCCCC2)c2c(O)ccc3ccccc23)cc1 (centres undefined) | 60* | 1 | 5 | 2 | 2 | 14
CC(=O)c1cccc(NC(=O)CCn2c(=S)oc3ccccc32)c1 | . | 1 | 4 | 1 | 9 | -2
C/C(O)=C\c1nc2ccccc2oc1=O | 5 | 2 | 3 | -1 | -4 | 11
O=c1c(-c2ccco2)[n+]([O-])c2ccccc2n1OCc1ccccc1 | -30 | 38* | 30* | -6 | 16 | -7
Cc1ccc(S(=O)(=O)N2CCOCC2)cc1C(=O)OCC(=O)N(Cc1ccccc1)C(C)C | . | 3 | 1 | . | -1 | -3
O=C(COC(=O)c1ccccc1C(=O)N1CCN(c2ccccc2)CC1)Nc1ccccc1 | -13 | 30 | 19 | -1 | 19 | 16
C[C@@H]1CN([C@@H](C)CO)C(=O)CCCn2cc(nn2)CO[C@H]1CN(C)S(=O)(=O)c1ccccc1C#N | . | . | . | . | . | -10
CCOC(=O)CC(=O)CSc1nc2ccc(C)cc2cc1C#N | 26 | 83* | 29 | . | 15 | -10
CC/C=C(\NC(C)=O)c1ccccc1 | . | 0 | 4 | . | 2 | -8
N=C1S/C(=C\c2ccc(-c3cccc(Cl)c3)o2)C(=O)N1c1nccs1 | 76* | -6 | 8 | 0 | 1 | -41
Cc1ccc(NC(=O)c2cccc(S(=O)(=O)N(C)C3CCCCC3)c2)nc1 | . | 10 | -6 | -2 | -3 | 2
Cc1cc(C)n(S(=O)(=O)c2ccc3oc(=O)ccc3c2)n1 | . | 3 | 5 | 4 | 2 | -1
CCOc1ccc(/C(O)=C2/C(=O)C(=O)N(c3ccccn3)C2c2ccc(Cl)cc2)c(C)c1 (centres undefined) | . | . | . | -8 | . | 0
O=C(NCc1cccc(Cl)c1)c1cnccn1 | 39 | 25 | 45* | -4 | 46* | 9
O=C(CSc1nnc(Cc2cc(=O)[nH]c(=O)[nH]2)n1-c1ccc(Cl)cc1)NCC1CCCO1 (centres undefined) | 8 | 7 | 8 | . | 2 | 22*
N=c1oc2cc(O)ccc2cc1C(=O)Nc1ccccn1 | 77* | 7 | 9 | . | -7 | .
CCN(C(=O)c1cccnc1SC)C12CC3CC(CC(C3)C1)C2 | . | 9 | 5 | 0 | 3 | -3
COc1cccc(C2=CC(c3ccccc3)n3ncnc3N2)c1 (centres undefined) | 24 | 51* | 39* | -2 | 41* | .
O=C(Cn1ccc2ccccc2c1=O)NCCC(=O)N1CCN(c2ccccc2)CC1 | . | -1 | 6 | 3 | 5 | -4
CCOC(=O)N1CCN(/C=C(\C#N)c2nc3ccccc3s2)CC1 | -48 | -76 | -43 | -50* | -96 | -10
Cc1ccccc1C1=N/C(=C/c2cccs2)C(=O)O1 | 7 | 1 | 2 | -27* | 7 | 8

Screening data deposited in PubChem by several laboratories.
